Measurements from PubChem BioAssay.
Values joined by “and” are separate entries in the source; they are usually repeats but may differ in a detail not shown here. Equal values may be shown once. Active and inactive are the calls of the source. Unless noted, the rule behind the calls is not given here.

Columns and labels:
[1] = liver-stage malaria parasite growth inhibition, primary screen, cell-based, HepG2, luciferase luminescence, HepG2 viability (AID 624349; in the data active = parasite load remaining mostly below about 12%, no sharp cut-off; inactive = mostly above about 10%;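 note: 100% = mean of DMSO negative control wells on the same plate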); conditions: P. berghei liver stage in HepG2, luciferase luminescence, concentration not given here; parasite load remaining: stronger effect = lower value; viability: measured here: HepG2 viability without parasites
[2] = test system: Hepatitis C virus NS3 helicase; test: HCV NS3 helicase inhibitors, primary screen, biochemical, fluorescence polarization, LOPAC1280 library (AID 687035; in the data active = inhibition above about 37%); conditions: Purified HCV NS3 helicase, Cy5-dT15 ssDNA binding fluorescence polarization; stronger effect = higher value; concentration not given here
[3] = Cy5 fluorescence quenching or enhancement artefacts, artefact control for HCV NS3 helicase inhibitor project, biochemical, LOPAC1280 (AID 687037); conditions: Cy5-DNA-NS3h complex fluorescence interference counterscreen
[4] = Cy5 fluorescence interference with SSB-bound oligo, artefact control for HCV NS3 helicase inhibitor project, biochemical, NIH Clinical Collection, E. coli SSB (AID 743268)
[5] = test system: Hepatitis C virus NS3 helicase; test: HCV NS3 helicase inhibitors, primary screen, biochemical, fluorescence polarization, NIH Clinical Collection (AID 743270); conditions: NS3 helicase binding to Cy5-dT15 DNA, stronger effect = higher value, concentration not given here
[6] = target: Single-stranded DNA-binding protein (Escherichia coli (strain K12)) (UniProt P0AGE0); test: E. coli SSB displacement from DNA, counter-screen for HCV NS3 helicase inhibitor project, biochemical, fluorescence polarization, NIH Clinical Collection (AID 743271; in the data active = inhibition above about 28%); conditions: stronger effect = higher value, concentration not given here
[7] = fluorescence interference in NS3h assay format, artefact control for HCV NS3 helicase inhibitor project, biochemical, NIH Clinical Collection (AID 743272); conditions: fluorescence interference counterscreen, stronger effect = lower value;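 note: HCV NS3 helicase with a Cy5 labelled single stranded DNA probe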
[8] = test system: Neuropilin-2 / VEGF-C interaction (human); test: inhibitors of NRP2–VEGF-C binding, biochemical, microplate binding format, z-score (AID 743281); conditions: microplate NRP2/VEGF-C binding assay; stronger effect = lower value
[9] = stimulators of nuclear beta-catenin in C2C12, primary screen, imaging, WNT3A-conditioned medium, mouse C2C12, NPC library (AID 1117326; in the data active = nuclear beta-catenin stimulation mostly above about 4.2%, no sharp cut-off; inactive = mostly below about 10%); conditions: stronger effect = higher value
[10] = stimulators of insulin release from INS-1E, primary screen, cell-based, 5 mM glucose, NPC library (AID 1117329;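 active = compound raises insulin release from rat beta cells at 5 mM glucose, no numeric limit stated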); conditions: rat INS-1E insulin secretion, at 10 µM, stronger effect = higher value
[11] = growth inhibition of GSK3B-pretreated HCT116 cells – cell-based, CellTiter-Glo, 0.2 to 20 µM (AID 1117336;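 active = compounds lowering colon cancer cell viability after pretreatment blocking the GSK3B kinase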); conditions: HCT116 viability after GSK3B inhibitor, at 20 µM, stronger effect = higher value
[12] = inhibition of endothelial tube formation, primary screen, imaging, VEGF stimulated, CD31 staining, tube area, NPC library (AID 1117340;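 active = compound that reduces growth-factor-driven endothelial tube area in a mixed cell culture, no cutoff stated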); conditions: VEGF-stimulated ADSC/ECFC co-culture, at 10 µM, stronger effect = higher value
[13] = glucagon-like peptide 1 release enhancers, primary assay, NCI-H716 cell line, NPC library (AID 1117341;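 active = compound raises GLP1 secretion from the human gut endocrine cells, with no numeric limit stated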); conditions: NCI-H716 cells, at 10 µM, stronger effect = higher value
[14] = HCT116 colon cancer cell growth inhibition, primary screen, CellTiter-Glo luminescence, NPC library (AID 1117342;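 active = compounds that lower survival of HCT116 colon cancer cells in the luminescence readout, no numeric limit stated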); conditions: at 20 µM (top of the series)
[15] = CellTiter-Glo luminescent readout of SW480 viability loss, NPC library primary (AID 1117343;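 active = compounds that lower viability of the colon cancer cells in the luminescence readout, with no numeric limit stated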); conditions: CellTiter-Glo luminescence; at 20 µM (top of the series)
[16] = decreased DLD-1 cellular survival, CellTiter-Glo luminescent readout, NPC compound collection, primary HTS (AID 1117346;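 active = compounds that lower survival of DLD-1 colon cancer cells in the luminescence readout, no cutoff given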); conditions: DLD-1 viability, CellTiter-Glo luminescence; at 20 µM (top of the series)

Row | Compound | parasite load remaining [1] | viability [1] | inhibition [2] | fluorescence ratio (interference) [3] | fluorescence ratio [4] | inhibition [5] | inhibition [6] | fluorescence ratio [7] | z-score [8] | nuclear beta-catenin stimulation ([9]; at 10 µM) | nuclear beta-catenin stimulation ([9]; stimulation, at 2 µM) [%] | insulin secretion stimulation [10] | viability decrease [11] | tube area decrease [12] | GLP1 secretion stimulation [13] | inhibition of viability [14] | viability decrease (inhibition) [15] | viability decrease (inhibition) [16]
1 | Cc1cccc(C)c1NC(=O)C(C)N (configuration not stated) | 112% (inactive) and 108% (inactive) | 79.8% and 73.3% | -5% (inactive) | 1 (inactive) | 1.05 (inactive) | -5.15% (inactive) | -3.95% (inactive) | 1 (inactive) | -0.227 (inactive) | 0.2% (inactive) | 1.2 | 0.2% (inactive) | -2.3% (inactive) | -7.9% (inactive) | -0.6% (inactive) | -4.1% (inactive) | 0.1% (inactive) | -5.7% (inactive)
2 | Nc1nnc(-c2cccc(Cl)c2Cl)c(N)n1 | 90.9% (inactive) and 119% (inactive) and 49.7% (inactive) | 105% and 77.7% and 112% | -5% (inactive) | 1 (inactive) | 1.03 (inactive) | 0.4% (inactive) | -1.64% (inactive) | 0.99 (inactive) | -0.624 (inactive) | 0.7% (inactive) | 0.5 | -0.4% (inactive) | -5.8% (inactive) | 9.4% (inactive) | -4.7% (inactive) | 9.7% (inactive) | 29.2% (inactive) | -4.7% (inactive)
3 | C#C[C@]1(O)CC[C@H]2[C@@H]3[C@H](C)CC4=C(CCC(=O)C4)[C@H]3CC[C@@]21C | 43.6% (inactive) and 8.38% (inactive) | 76.2% and 73.5% | – | – | 0.99 (inactive) | 0.66% (inactive) | 1.18% (inactive) | 0.99 (inactive) | – | 7.4% (inactive) | 0.8 | -2.8% (inactive) | 45.5% (inactive) | -5.2% (inactive) | 4.4% (inactive) | -14.3% (inactive) | 109% (active) | 79.8% (active)
4 | c1cnc(N2CCN(Cc3ccc4c(c3)OCO4)CC2)nc1 | 105% (inactive) and 100% (inactive) and 31.2% (inactive) | 78.5% and 71.3% and 101% | -1% (inactive) | 1 (inactive) | 1.01 (inactive) | -5.94% (inactive) | -0.87% (inactive) | 0.96 (inactive) | -0.0568 (inactive) | 0.7% (inactive) | 4.1 | 1% (inactive) | -13.4% (inactive) | -4.5% (inactive) | 10.3% (inactive) | 4.13% (inactive) | -7.2% (inactive) | -20% (inactive)
5 | CCC(=O)O[C@]1(C(=O)SCF)[C@H](C)C[C@H]2[C@@H]3C[C@H](F)C4=CC(=O)C=C[C@]4(C)[C@@]3(F)[C@@H](O)C[C@@]21C | 82.3% (inactive) and 83.8% (inactive) | 68.2% and 100% | – | – | 1 (inactive) | 5.94% (inactive) | 5.29% (inactive) | 1.02 (inactive) | – | 0.9% (inactive) | 2.7 | 0.4% (inactive) | -30.2% (inactive) | -19.4% (inactive) | 9.8% (inactive) | 6.27% (inactive) | 39.6% (inactive) | -7.2% (inactive)
6 | C[C@H](NC(CCc1ccccc1)C(=O)O)C(=O)N1CCC[C@H]1C(=O)O (some centres not stated) | 94.1% (inactive) and 49.6% (inactive) | 70.8% and 156% | -5% (inactive) | 1 (inactive) | 1.07 (inactive) | 1.19% (inactive) | 2.98% (inactive) | 1 (inactive) | 0.126 (inactive) | -0.9% (inactive) | -2.8 | 0.1% (inactive) | -6.3% (inactive) | -8% (inactive) | 1.4% (inactive) | 2.7% (inactive) | -8.4% (inactive) | -2.7% (inactive)
7 | CCN(CC)CC1CCCCN1CC(=O)N1c2ccccc2C(=O)Nc2cccnc21 (configuration not stated) | 84.2% (inactive) | 71.2% | – | – | 1.04 (inactive) | -2.77% (inactive) | -2.41% (inactive) | 1.04 (inactive) | -0.131 (inactive) | 6.3% (inactive) | 1.6 | 4% (inactive) | -12.6% (inactive) | -28.2% (inactive) | 7.7% (inactive) | 1.17% (inactive) | -3.8% (inactive) | 6.8% (inactive)
8 | C[C@@H]1C[C@H]2[C@@H]3CCC4=CC(=O)C=C[C@]4(C)[C@@]3(F)[C@@H](O)C[C@]2(C)[C@H]1C(=O)CO | 74.3% (inactive) | 70.8% | – | – | 0.96 (inactive) | -1.97% (inactive) | -1.97% (inactive) | 0.92 (inactive) | – | -1.6% (inactive) | 0.6 | 7.5% (inactive) | -14.3% (inactive) | 6.7% (inactive) | -0.7% (inactive) | 9.7% (inactive) | 3.5% (inactive) | -5% (inactive)
9 | Nc1nc(F)nc2c1ncn2[C@@H]1O[C@H](CO)[C@@H](O)[C@@H]1O | 18.4% (inactive) | 114% | – | – | 1.01 (inactive) | 1.36% (inactive) | -2.76% (inactive) | 1.02 (inactive) | – | 0.3% (inactive) | 2.3 | -0.6% (inactive) | 12.6% (active) | 106% (active) | -2% (inactive) | 38% (inactive) | 17.2% (inactive) | 19.4% (inactive)
10 | CC(C)(C)NC(=O)[C@H]1CC[C@H]2[C@@H]3CC[C@H]4NC(=O)C=C[C@]4(C)[C@H]3CC[C@]12C | 85.8% (inactive) and 62.9% (inactive) and 31.1% (inactive) | 103% and 63% and 78% | – | – | 1.05 (inactive) | 0.4% (inactive) | -2.41% (inactive) | 1.02 (inactive) | – | 5.2% (inactive) | 2 | 0.6% (inactive) | 5.3% (inactive) | 8.2% (inactive) | 6.1% (inactive) | 5.67% (inactive) | 7.4% (inactive) | -4% (inactive)
11 | CCN1CCCC1CNC(=O)c1cc(S(=O)(=O)CC)c(N)cc1OC (configuration not stated) | 79.8% (inactive) | 68.8% | -3% (inactive) | 0.9 (inactive) | 1.05 (inactive) | 0.4% (inactive) | -4.72% (inactive) | 1.01 (inactive) | -0.283 (inactive) | -0.8% (inactive) | -0.8 | 0% (inactive) | -1.8% (inactive) | -11.8% (inactive) | -4.7% (inactive) | -1.4% (inactive) | 1.7% (inactive) | -1.4% (inactive)
12 | Cc1ccsc1C(=CCCN1CCC[C@@H](C(=O)O)C1)c1sccc1C | 111% (inactive) | 71.9% | – | – | 0.99 (inactive) | -2.77% (inactive) | 3.75% (inactive) | 0.96 (inactive) | 1.77 (inactive) | 1.8% (inactive) | 0.9 | 0.1% (inactive) | -15.1% (inactive) | -6.2% (inactive) | 2.2% (inactive) | 25% (inactive) | -16.3% (inactive) | 2.5% (inactive)
